These results are taken from ChEMBL document CHEMBL3988442, “University of Dundee, Small-Polar-MMV Screening Library” (2021).

For some assays here: Entries with a potency or affinity are not part of this list.

What all share (design): scale not given: direction of the effect not stated beside the values
In assay [1] the target is Protein translocase subunit SecA (Escherichia coli (strain K12)) (UniProt P10408). The experiment in a line: Assay to Identify E. coli SecA ATPase Inhibitors. Type of assay: functional. To be noted: 30 µM.
The target in assay [2] is T1, Ubiquitin-activating enzyme e1, putative (Leishmania donovani (strain BPK282A1)) (UniProt E9BSI1).
T1 sequence (whole entry): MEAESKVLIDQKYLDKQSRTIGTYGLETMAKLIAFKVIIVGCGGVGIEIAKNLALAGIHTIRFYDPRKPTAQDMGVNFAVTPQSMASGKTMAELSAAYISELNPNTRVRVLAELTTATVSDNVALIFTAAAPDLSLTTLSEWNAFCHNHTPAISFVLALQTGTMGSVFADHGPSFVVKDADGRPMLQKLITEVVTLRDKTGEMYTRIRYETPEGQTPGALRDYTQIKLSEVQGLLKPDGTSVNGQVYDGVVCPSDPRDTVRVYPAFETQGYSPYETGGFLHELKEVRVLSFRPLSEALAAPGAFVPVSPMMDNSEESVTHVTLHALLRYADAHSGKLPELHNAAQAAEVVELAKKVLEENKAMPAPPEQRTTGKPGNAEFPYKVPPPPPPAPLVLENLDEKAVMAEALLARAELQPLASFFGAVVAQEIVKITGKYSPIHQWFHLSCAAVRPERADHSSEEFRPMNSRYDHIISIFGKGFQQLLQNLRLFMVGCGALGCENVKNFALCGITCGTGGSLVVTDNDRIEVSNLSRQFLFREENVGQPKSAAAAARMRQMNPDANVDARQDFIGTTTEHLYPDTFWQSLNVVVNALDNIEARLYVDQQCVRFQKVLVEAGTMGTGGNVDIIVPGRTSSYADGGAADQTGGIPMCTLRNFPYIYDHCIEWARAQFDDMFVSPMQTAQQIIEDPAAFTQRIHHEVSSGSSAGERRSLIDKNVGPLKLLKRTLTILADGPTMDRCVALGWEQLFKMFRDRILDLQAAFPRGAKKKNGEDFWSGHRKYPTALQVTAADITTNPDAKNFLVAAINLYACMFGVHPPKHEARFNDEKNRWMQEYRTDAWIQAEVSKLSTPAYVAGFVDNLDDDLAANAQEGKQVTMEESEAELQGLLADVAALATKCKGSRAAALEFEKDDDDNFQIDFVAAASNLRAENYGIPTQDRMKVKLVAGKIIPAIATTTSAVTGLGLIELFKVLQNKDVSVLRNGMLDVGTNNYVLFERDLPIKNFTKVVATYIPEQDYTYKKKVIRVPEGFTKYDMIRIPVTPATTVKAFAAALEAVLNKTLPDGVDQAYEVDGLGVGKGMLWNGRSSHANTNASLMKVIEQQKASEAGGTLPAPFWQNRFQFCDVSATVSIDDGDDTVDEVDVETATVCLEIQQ
The assay is described as follows: Leishmania donovani Ubiquitin Activating Enzyme (LdE1). Type of assay: functional. To be noted: 30 µM.

The target in assay [3] is AMP-activated protein kinase, AMPK (Homo sapiens) (UniProt P54646+O43741+P54619+Q9UGJ0+Q9Y478+Q13131+Q9UGI9). The assay is described as follows: AMP-dependent Kinase enzyme assay. An in vitro enzyme assay that detects ADP turnover that is directly proportional to AMPK activity. This uses naive AMPK that is activated during the assay with MK-8722. To be noted: 30 µM. Type of assay: functional.

Assay [4] has as its target Sialic acid-binding Ig-like lectin 9 (Homo sapiens) (UniProt Q9Y336). The assay is described as follows: Hs-Siglec9 ALPHAscreen SOP 20170721. To be noted: 10 µM.
For a further assay, the system named is Trypanosoma cruzi. The assay is described as follows: Trypanosoma cruzi phosphomannomutase and mannose-1-phosphate guanylyltransferase assay. As to conditions: 10 µM. The assay is classed as functional.
Assay [5] has as its target T2, Arginase-2, mitochondrial (Homo sapiens) (UniProt P78540).
T2 sequence (whole entry): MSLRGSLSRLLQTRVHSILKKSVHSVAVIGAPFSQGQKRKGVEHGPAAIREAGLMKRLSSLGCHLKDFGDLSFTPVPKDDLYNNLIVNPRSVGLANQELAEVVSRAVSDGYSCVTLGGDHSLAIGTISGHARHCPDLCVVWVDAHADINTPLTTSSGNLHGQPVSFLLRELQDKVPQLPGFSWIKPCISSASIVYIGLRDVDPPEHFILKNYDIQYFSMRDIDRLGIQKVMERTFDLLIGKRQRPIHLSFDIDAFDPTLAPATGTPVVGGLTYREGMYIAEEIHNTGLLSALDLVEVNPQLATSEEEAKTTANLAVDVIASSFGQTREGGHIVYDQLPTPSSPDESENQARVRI
The assay is described as follows: in vitro enzyme assay to detect the production of urea directly proportional to the activity of Arginase II. Note: in the data most compounds retested in dose-response had high values. The assay is classed as functional. As to conditions: 33.3 µM.

Assay [6] addresses T3, Proteasome subunit beta (Trypanosoma cruzi) (UniProt O96673).
T3 sequence (whole entry): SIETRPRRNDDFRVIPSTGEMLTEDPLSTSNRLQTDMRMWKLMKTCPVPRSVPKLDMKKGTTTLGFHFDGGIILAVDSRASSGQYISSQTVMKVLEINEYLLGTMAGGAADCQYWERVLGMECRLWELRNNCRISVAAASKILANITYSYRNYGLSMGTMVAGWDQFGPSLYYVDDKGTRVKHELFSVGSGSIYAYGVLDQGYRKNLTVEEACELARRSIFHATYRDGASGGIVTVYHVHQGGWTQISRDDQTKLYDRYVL
The assay is described as follows: Trypanosoma cruzi proteasome chymotrypsin-like activity (TcProtChymo) assay. Note: in the data most compounds retested in dose-response had high values. Type of assay: functional. To be noted: 9.37 µM.

The species entered for another assay is Homo sapiens. The assay is described as follows: To identify inhibition of the IFN signalling (Jak-Stat) pathway via expression of an eGFP reporter gene under the control of an IFN-stimulated response element (ISRE) containing MxA promoter. Type of assay: functional. As to conditions: 30 µM. Background: Reporter assays use an easily measured gene product as a stand-in for the process of interest.

Assay [7] addresses T4, Tyrosyl-tRNA synthetase, putative (Trypanosoma cruzi (strain CL Brener)) (UniProt Q4DSP6).
T4 sequence (whole entry): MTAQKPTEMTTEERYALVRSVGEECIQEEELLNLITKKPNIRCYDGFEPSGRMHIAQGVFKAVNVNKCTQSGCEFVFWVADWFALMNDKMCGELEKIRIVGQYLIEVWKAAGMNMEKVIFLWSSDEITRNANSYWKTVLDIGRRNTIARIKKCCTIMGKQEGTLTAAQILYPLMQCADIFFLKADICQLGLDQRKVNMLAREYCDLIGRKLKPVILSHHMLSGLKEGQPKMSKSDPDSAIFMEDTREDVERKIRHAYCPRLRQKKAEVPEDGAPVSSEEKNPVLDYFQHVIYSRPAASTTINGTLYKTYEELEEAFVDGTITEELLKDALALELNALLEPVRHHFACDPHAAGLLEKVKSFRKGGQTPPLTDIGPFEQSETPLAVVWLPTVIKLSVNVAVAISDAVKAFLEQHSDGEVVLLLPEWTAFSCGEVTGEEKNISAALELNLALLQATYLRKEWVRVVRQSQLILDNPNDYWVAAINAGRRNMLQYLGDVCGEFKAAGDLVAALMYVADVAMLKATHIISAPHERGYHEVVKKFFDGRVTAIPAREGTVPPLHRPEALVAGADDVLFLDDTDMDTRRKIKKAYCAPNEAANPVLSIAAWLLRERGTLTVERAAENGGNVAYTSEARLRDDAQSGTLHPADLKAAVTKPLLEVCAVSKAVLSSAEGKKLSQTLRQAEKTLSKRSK
The assay is described as follows: Trypanosoma cruzi tyrosyl tRNA synthetase (TcYRS) _High Tyrosine SOP. Note: in the data most compounds retested in dose-response had high values. The assay is classed as functional. As to conditions: 30 µM.

Assay [8] has as its target T4, Tyrosyl-tRNA synthetase, putative (Trypanosoma cruzi (strain CL Brener)). The experiment in a line: Trypanosoma cruzi tyrosyl tRNA synthetase (TcYRS) SOP. Type of assay: functional. To be noted: 30 µM.
For assay [9], the target named is Chromo domain-containing protein 1 (Saccharomyces cerevisiae (strain ATCC 204508 / S288c) (Baker's yeast)) (UniProt P32657). The assay is described as follows: ScCHD-1 Enzyme Inhibition Assay. Note: in the data most compounds retested in dose-response had high values. Type of assay: functional. As to conditions: 30 µM.
Sequence of Chromo domain-containing protein 1 (Saccharomyces cerevisiae (strain ATCC 204508 / S288c) (Baker's yeast)) (P32657 whole entry, the tested form may be a part): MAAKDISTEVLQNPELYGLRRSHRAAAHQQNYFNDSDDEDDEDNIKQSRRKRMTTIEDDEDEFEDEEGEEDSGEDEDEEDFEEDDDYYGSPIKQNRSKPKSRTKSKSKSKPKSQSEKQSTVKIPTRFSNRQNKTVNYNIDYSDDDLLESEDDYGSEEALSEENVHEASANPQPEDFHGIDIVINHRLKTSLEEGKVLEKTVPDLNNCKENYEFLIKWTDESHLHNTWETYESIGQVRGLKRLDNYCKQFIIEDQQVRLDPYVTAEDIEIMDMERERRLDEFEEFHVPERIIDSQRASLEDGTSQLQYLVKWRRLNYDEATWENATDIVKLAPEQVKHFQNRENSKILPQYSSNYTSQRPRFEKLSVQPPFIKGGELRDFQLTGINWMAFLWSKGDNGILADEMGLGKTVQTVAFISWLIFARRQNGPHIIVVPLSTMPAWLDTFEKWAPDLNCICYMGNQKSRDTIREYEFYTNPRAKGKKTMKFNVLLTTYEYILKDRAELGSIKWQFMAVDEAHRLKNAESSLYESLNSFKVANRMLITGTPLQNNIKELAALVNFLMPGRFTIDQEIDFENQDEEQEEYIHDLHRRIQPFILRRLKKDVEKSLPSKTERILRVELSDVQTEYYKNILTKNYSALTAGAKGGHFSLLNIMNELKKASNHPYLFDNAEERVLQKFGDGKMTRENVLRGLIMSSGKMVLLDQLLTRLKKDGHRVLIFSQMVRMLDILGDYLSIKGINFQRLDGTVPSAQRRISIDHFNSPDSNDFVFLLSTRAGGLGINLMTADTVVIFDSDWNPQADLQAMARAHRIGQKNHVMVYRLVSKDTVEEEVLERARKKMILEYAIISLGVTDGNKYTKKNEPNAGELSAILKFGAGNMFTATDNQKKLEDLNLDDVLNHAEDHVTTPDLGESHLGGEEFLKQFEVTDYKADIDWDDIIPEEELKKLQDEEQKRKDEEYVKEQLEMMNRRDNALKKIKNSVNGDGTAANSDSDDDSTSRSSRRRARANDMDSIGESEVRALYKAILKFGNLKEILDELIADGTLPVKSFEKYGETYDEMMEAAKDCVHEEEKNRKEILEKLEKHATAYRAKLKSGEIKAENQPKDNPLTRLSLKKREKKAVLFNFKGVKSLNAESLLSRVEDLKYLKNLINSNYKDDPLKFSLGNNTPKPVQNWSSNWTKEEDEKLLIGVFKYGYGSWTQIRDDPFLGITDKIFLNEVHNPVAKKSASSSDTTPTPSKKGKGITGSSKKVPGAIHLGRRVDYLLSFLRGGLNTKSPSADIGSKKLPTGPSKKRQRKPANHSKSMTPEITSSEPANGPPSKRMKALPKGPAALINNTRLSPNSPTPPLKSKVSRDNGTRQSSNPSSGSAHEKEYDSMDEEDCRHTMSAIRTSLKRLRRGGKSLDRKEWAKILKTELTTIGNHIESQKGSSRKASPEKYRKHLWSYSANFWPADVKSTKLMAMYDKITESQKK

Sequence of Sialic acid-binding Ig-like lectin 9 (Homo sapiens) (Q9Y336 whole entry): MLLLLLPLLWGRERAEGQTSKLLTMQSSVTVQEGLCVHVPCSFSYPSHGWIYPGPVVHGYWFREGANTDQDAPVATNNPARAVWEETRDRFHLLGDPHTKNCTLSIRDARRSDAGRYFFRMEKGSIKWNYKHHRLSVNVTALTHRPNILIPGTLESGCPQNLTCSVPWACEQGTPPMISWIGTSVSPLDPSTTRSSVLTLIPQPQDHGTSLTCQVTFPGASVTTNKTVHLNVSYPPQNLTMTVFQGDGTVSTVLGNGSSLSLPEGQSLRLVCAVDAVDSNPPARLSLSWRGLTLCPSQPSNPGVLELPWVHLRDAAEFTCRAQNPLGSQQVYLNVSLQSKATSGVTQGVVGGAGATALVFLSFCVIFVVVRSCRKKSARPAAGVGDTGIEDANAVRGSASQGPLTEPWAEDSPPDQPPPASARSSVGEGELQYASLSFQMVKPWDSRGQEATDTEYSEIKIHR
Sequence of Protein translocase subunit SecA (Escherichia coli (strain K12)) (P10408 whole entry): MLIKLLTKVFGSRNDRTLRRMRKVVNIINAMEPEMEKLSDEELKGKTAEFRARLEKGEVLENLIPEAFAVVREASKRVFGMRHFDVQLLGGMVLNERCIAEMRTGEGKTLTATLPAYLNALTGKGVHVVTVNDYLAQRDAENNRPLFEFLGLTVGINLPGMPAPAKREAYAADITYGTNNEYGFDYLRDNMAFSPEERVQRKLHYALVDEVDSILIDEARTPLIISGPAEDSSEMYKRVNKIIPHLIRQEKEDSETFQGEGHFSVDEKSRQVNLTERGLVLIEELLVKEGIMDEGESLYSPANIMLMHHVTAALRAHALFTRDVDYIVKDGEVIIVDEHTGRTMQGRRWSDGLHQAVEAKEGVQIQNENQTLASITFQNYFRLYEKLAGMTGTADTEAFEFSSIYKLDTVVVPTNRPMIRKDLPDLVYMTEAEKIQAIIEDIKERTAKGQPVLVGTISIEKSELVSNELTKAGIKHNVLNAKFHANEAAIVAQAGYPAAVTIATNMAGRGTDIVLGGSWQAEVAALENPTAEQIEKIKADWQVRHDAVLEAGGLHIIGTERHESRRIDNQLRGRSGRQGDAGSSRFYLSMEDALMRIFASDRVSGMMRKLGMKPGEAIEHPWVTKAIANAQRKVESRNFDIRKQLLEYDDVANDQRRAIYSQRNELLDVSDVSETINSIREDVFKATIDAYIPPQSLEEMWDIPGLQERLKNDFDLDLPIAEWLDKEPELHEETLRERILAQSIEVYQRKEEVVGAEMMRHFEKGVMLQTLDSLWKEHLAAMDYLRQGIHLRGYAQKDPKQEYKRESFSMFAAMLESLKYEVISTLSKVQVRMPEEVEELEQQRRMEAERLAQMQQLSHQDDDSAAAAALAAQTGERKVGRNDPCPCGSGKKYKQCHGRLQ

For the compound `CC(C)c1nc2c(n1C)CCN(Cc1nc(-c3cccs3)no1)C2`, the Percent Effect was -5.48% in assay [1]; -5.41% in [2]; 8.78% in assay [3]; 3.18% in assay [4]; 1.21% with Trypanosoma cruzi; -1.66% in assay [5]. Moreover, the Percent Effect came to 2.33% in assay [6]; 0.809% in the assay listed under Homo sapiens; 6.93% in [7]; 11% in [8]; 9.28% in [9].
For `CC[C@@H]1N(CC2CC2)CCC[C@]12CCC(=O)N2CCOC`, the Percent Effect in assay [1] was -3.03%; in assay [2] it was 8%; in assay [3], 5.19%; in assay [4] it was 4.35%; with Trypanosoma cruzi it was 0.772%; in assay [5], -53.9%. Besides, the Percent Effect was 5.47% in [6]; -8.94% in the assay filed under Homo sapiens; 5.21% in assay [7]; 0% in assay [8]; -4.58% in [9].
For `O=C(CCN1CCCC1c1cccs1)N1CCc2sccc2C1` (stereo not given), the Percent Effect in assay [1] is 0.699%; in assay [2], -29.7%; in [3] it was -9.71%; in assay [4] it was 3.83%; in the assay with Trypanosoma cruzi, -1.6%; in [5] it was -18%. Besides, the Percent Effect was 3.96% in [6]; 5.67% in the assay filed under Homo sapiens; 3.45% in assay [7]; -11.1% in assay [8]; 2.06% in assay [9].
In the case of `O=C(c1ccccn1)N1CCCC(c2nccn2Cc2ccncc2)C1` (stereo not given), the Percent Effect in assay [1] is -1.27%; in assay [2] it was 2.74%; in assay [3], -0.242%; in assay [4] it was 0.902%; in the assay with Trypanosoma cruzi, 2.94%; in [5] it was 0.909%. In addition, the Percent Effect in [6] is 19.7%; in the assay filed under Homo sapiens, 3.55%; in [7], 10.8%; in assay [8], 10%; in [9], -14%.
Take `CC(C)c1nc(C(=O)NCCn2ccnc2)nn1-c1cccc(F)c1`: the Percent Effect in assay [1] is -6%; in [2], 15.8%; in [3] it was -4.38%; in assay [4], -4.66%; with Trypanosoma cruzi it was -3.46%; in [5], -6.47%. In addition, the Percent Effect in assay [6] was 1.1%; in the assay filed under Homo sapiens, -1.8%; in assay [7], 1.48%; in [8] it was 6.17%; in assay [9], -5.42%.
For `Cc1nn(C)c(Cl)c1C1CCCN1C(=O)c1ccc2nncn2c1` (stereo not given), the Percent Effect in assay [1] is -3.02%; in assay [2], 0%; in [3] it was 2.19%; in assay [4] it was -4.7%; in the assay on Trypanosoma cruzi, -4.25%; in assay [5], 0%. Also, the Percent Effect was 3.6% in assay [6]; -2.92% in the assay listed under Homo sapiens; -4.43% in assay [7]; -6.17% in assay [8]; -0.833% in assay [9].
With `O=C1CCCc2cc(-c3csc(CCN4CCOC4=O)n3)ccc2N1`, the Percent Effect in assay [1] is -5.49%; in [2] it was 20.8%; in [3] it was 0.804%; in assay [4], 11.1%; in the assay on Trypanosoma cruzi, 4.12%; in assay [5] it was 2.85%. Moreover, the Percent Effect is 18.1% in [6]; 36.1% in the assay filed under Homo sapiens; 8.74% in assay [7]; 26.8% in assay [8]; -9.88% in [9].
Consider `Cc1noc(C)c1C(=O)N1CCCC1c1c(C)nn(C)c1Cl` (stereo not given), for which the Percent Effect is -4.44% in assay [1]; 7.59% in [2]; -2.1% in assay [3]; 8.04% in assay [4]; 5.38% in the assay on Trypanosoma cruzi; -4.56% in assay [5]. Also, the Percent Effect in assay [6] was -1.72%; in the assay filed under Homo sapiens it was 4.02%; in assay [7], 2.46%; in assay [8] it was 8.86%; in [9], -0.777%.
Consider `Cc1cnn(CCC(=O)N2CCCC(c3cc(C(N)=O)[nH]n3)C2)c1` (stereo not given), for which the Percent Effect in assay [1] is -1.91%; in assay [2], 5.41%; in assay [3], -10.4%; in assay [4], 10.5%; in the assay with Trypanosoma cruzi, 1.79%; in assay [5], -2.4%. The Percent Effect in assay [6] was -0.901%; in the assay filed under Homo sapiens, 4.5%; in [7], 1.48%; in assay [8], 11.1%; in assay [9], -7.36%.
As for `CCc1ncc2c(n1)CN(CC(=O)NCCOc1ccccc1)CC2`, the Percent Effect was -4.72% in [1]; 7.89% in [2]; -23.5% in [3]; -1.72% in assay [4]; 1.21% with Trypanosoma cruzi; -1.44% in assay [5]. For the same compound, the Percent Effect is -5.84% in assay [6]; -22.3% in the assay listed under Homo sapiens; 11.3% in assay [7]; 6.17% in [8]; 1.38% in [9].
